The list is not random: actives were taken first. Their share in the collection is about 3.7%.
DRD3 agonist = agonists of human D3 dopamine receptor; P35462; D3R DiscoveRx beta-arrestin cells, luminescence, 90 min; max activation, %; 0.58% of 410,000 active; in the data active means max activation above about 30%; further: 0% is about no effect
Target sequence (P35462 whole entry, looked up): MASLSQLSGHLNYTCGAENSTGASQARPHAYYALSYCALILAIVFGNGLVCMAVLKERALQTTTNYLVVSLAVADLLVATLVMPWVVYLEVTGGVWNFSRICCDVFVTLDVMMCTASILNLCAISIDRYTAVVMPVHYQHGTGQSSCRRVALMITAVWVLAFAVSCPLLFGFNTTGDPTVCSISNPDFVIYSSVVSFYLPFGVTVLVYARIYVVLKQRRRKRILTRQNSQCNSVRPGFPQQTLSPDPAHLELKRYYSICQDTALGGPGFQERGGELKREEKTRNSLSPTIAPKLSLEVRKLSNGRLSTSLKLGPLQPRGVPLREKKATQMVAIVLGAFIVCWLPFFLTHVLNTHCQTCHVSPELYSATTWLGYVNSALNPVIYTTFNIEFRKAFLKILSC
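Agonist mode: compounds and dopamine controls were applied to plated cells for 90 min at 37 degrees C after an overnight attachment at 1500 cells/well. Luminescent read-out followed 30 - 60 minutes at room temperature with DiscoveRx detection reagent.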
D3 antag = antagonists of human D3 dopamine receptor; 2.5% of 360,000 active; P35462; D3R cells, DiscoveRx beta-arrestin luminescence, antagonist mode; stronger effect = lower value; max response, negative = inhibition, %; AID 652054; in the data active means max response below about -50%; inconclusive means no clear call, values can overlap the other calls; further: on the % scale 0 is the no-effect control and ±100 the full control effect
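Cells expressing the human receptor were seeded at 1500 cells/well, incubated overnight at 37 degrees C in 5% CO2, then exposed to library compounds with dopamine controls for 90 minutes at 37 degrees C before luminescent detection.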
RGS4 inhibitor = blocks human RGS4-accelerated GTP hydrolysis | P49798 | Transcreener GDP fluorescence polarization, RGS4-accelerated GTP hydrolysis | Potency, µM (top dose mostly 114 µM), inactives show at the highest dose activity change, negative = inhibition, most hits filed as inhibitors | 0.039% of 390,000 active; further: potency means the concentration at half of the fitted maximal effect; on the % scale 0 is the no-effect control and ±100 the full control effect; nearly all actives have a fitted effect of over 75% in size
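MLSMR compounds (23 nl, pin-transferred) preincubated 10 min at room temperature with a 500nM (2x) first reagent, then RGS4 at 900nM (2x) plus Transcreener GDP mix added; fluorescence polarization (620/688 nm) read before and after 90 min at 30 °C.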
BRCA1 expr act = BRCA1 expression activation; AID 624202; 1.1% of 380,000 active; Potency, µM (top dose mostly 46.1 µM), inactives show top-dose activation, most hits filed as activators; MCF7-BRCA1-FFLuc reporter, luminescence, 48 h; response scale: scaled: vehicle 0%, 10 µM genistein 100%; further: potency means the concentration at half of the fitted maximal effect; nearly all actives have a fitted effect of over 80% in size
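First, MCF7-BRCA1-FFLuc cells (2000/well) attach for 2 h; next, compounds are pin-added and incubated 48 h at 37 °C; finally, luciferase reagent is added and luminescence read after 15 min.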
PTHR1 ag = activates the human parathyroid hormone receptor PTHR1; HEK293 GP2 PTHR1 cells, GloSensor cAMP luminescence, 1 h; 0.075% of 410,000 active; Q03431; Potency, µM (series often up to 115 µM), for inactives: top-dose activation, hits mostly activators; further: potency means the concentration at half of the fitted maximal effect; nearly all actives have a fitted effect of over 55% in size
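HEK-293-derived GP2 cells expressing PTHR1 and a GloSensor cAMP reporter, 3,000/well, plated overnight, given luciferin plus IBMX (each 0.5 mM as added) for 1 h at 37 °C, then compound for 1 h at 37 °C. Luminescence was read after 15 min at room temperature.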
B2AR arrestin = beta2AR (human) beta-arrestin recruitment activity | P07550 | beta-arrestin recruitment to beta2AR, cell-based reporter | Potency, µM (doses to about 46.1 µM), for inactives: top-dose activation, hits mostly activators | 0.02% of 330,000 active | AID 492947;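 further: potency means the concentration at half of the fitted maximal effect; 0% = DMSO controls and full agonism = EC100 isoproterenol or metaproterenol; nearly all actives have a fitted effect of over 65% in size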
Starred values were filed as active, the others as inactive; i = inactive; ? = inconclusive; nt = not tested or not shown; [ ] = remark or other dose. Unless noted, the call rests on the fitted dose curve; in most records, active means well fitted curve in the direction sought with a large enough effect; inconclusive means small, poorly fitted or top-dose-only effect, or another doubt; inactive means no such curve, though single readings can be large; an effect the other way counts as inactive or inconclusive.

SMILES | DRD3 agonist | D3 antag | RGS4 inhibitor | BRCA1 expr act | PTHR1 ag | B2AR arrestin
Cc1ccc2nc(-c3ccc(N4C(=N)SC5CS(=O)(=O)CC54)cc3)sc2c1 (stereo not given) | 2.6 | 13.7 | -11.3% | 8.91µM* | i | -0.4%
COc1cc(C)c(C)cc1S(=O)(=O)N1CCN(Cc2ccc3c(c2)OCO3)CC1 | -16.2 | -54.5* | 7.5% | -14.2% | -20.7%[57.5 µM] | -0.1%
Cc1cc(S(=O)(=O)n2ccnc2C(C)C)cc([N+](=O)[O-])c1C | -0.8 | nt | 1.1% | nt | -2.2% | nt
CC[C@H]1OC(=O)C[C@@H](O)[C@H](C)[C@@H](O[C@@H]2O[C@H](C)[C@@H](O)[C@H](N(C)C)[C@H]2O)[C@@H](CCN2C[C@H](C)C[C@H](C)C2)C[C@@H](C)C(=O)/C=C/C(C)=C/[C@@H]1CO[C@@H]1O[C@H](C)[C@@H](O)[C@@H](OC)[C@H]1OC | -4.2 | nt | nt | nt | nt | nt
COC(=O)c1c(-c2cc(OC)cc(OC)c2)sc2ccc(OC)cc12 | 62.3* | 9.6 | 10.8% | 15.9% | -15.0% | 4.7%
COCCOC(=O)c1c(C)oc2ccc(OCC=C(C)C)cc12 | 11.1 | 38.5 | 4.6% | -1.5% | -1.3% | 0.3%
Cc1ccc(S(=O)(=O)NC(CC(=O)NCC2CCCO2)c2ccccc2)cc1 (stereo not given) | 1.4 | -13.1 | 2.9% | 3.8% | -2.4% | 0.0%
CCOC(=O)C(=CNc1cc(OC)ccc1-n1cccc1)C(=O)OCC | 50.9* | 90.6 | -33.2% | -9.9% | -18.1% | 3.7%
O=C(N/N=C/c1ccc2c(c1)OCO2)c1ccc(Br)o1 | -1.5 | -0.8 | -52.3% | 5.62µM* | -2.7% | -0.2%
COc1ccc(NC(=O)CCCc2ccccc2)cc1OC | -1.0 | -19.4 | -1.6% | 11.2µM* | i | -1.0%
Oc1ccc(N=Nc2ccc3c(c2)OCCO3)c2ncccc12 | -24.1 | -66.4* | 7.0% | -84.2% | -38.3% | -0.6%
CC/C=C\C/C=C\C/C=C\C/C=C\C/C=C\C/C=C\CCC(=O)O | 9.3 | nt | -40.0%[56.9 µM] | nt | nt | nt
COc1ccc(NC(=O)c2oc3ccccc3c2NC(=O)COc2ccc(C(C)C)cc2)c(OC)c1 | -6.2 | nt | 19.5% | -5.5% | i | nt
CS(=O)(=O)c1ccc(C(=O)NC2CCOC2=O)cc1 (stereo not given) | 32.0* | 15.9 | 5.0% | -21.1% | i | 0.3%
O=C(N/N=C(\c1ccccc1)c1ccccn1)c1cccc([N+](=O)[O-])c1 | -11.9 | -73.9* | -19.7% | -85.9% | -1.0% | 0.2%
CC(=O)NC(Cc1cccc(F)c1)C(=O)NC1CCN(C(=O)Nc2ccc(C)cc2)CC1 (stereo not given) | -0.7 | 2.9 | 14.8% | -8.8% | i | 0.4%
Cc1nc2c(OCc3ccc(C(F)(F)F)cc3)cccn2c1N(C)CC1CC1 | -27.7 | -98.6* | nt | -27.0% | -34.6% | nt
COc1ccccc1Cc1c(-c2ccco2)nc2ccc(C)cn12 | -12.8 | -50.5* | nt | 22.0% | -81.2% | nt
CCCCCC(=O)N1C[C@H](O)[C@@H](n2cc(C3CC3)nn2)C[C@@H]1c1ccc(OC)cc1 | -2.8 | -16.4 | nt | -3.9% | -6.2% | nt
COc1ccc(Cc2c(-c3ccco3)nc3c(C)cc(Br)cn23)c(C)c1 | 6.5 | 18.6 | nt | -58.2% | -17.7% | nt
CCN(CC)CCNC(=S)Nc1ccc(Cl)cc1 | -10.6 | -51.3* | 17.4% | -4.2% | -13.0% | 0.4%
O=C(Cn1cc2c(n1)CCCCC2)NC1CCCCCC1 | -2.3 | -16.2 | ? | 8.91µM* | -14.1% | 0.5%
COc1cc(C(=O)Nc2ccc3nc(SCc4ccc(C)cc4)sc3c2)cc(OC)c1OC | 6.9 | nt | -15.7% | 1.1% | -2.1% | nt
CCC(=O)Nc1cccc(-c2nnc(SCC(=O)c3ccccc3)n2C)c1 | -8.3 | -52.4* | -25.2%[56.9 µM] | 43.0% | -9.0%[57.5 µM] | ?
Cc1ccc(-n2nnc3c(=O)n(CC(=O)N4CCOCC4)cnc32)cc1 | -7.6 | -52.8* | -15.7% | 2.7% | -8.8% | -0.3%
COc1ccc(OC(=O)c2cnn(-c3ccccc3)c2C)cc1 | 4.7 | 16.3 | -3.8% | 10µM* | -24.3%[57.5 µM] | -0.1%
COc1c2ccoc2c(OC[C@@H](OC(C)=O)C(C)(C)O)c2oc(=O)ccc12 | 48.1* | 30.3 | -22.6% | 16.9% | -7.7% | 0.0%
COCCNc1ncnc2c1ncn2[C@H]1CN(CCOC)C[C@@H](CO)O1 | 0.5 | 0.0 | nt | 3.2% | i | nt
c1cnc(N2CCN(Cc3c[nH]c4ccccc34)CC2)nc1 | -7.0 | -50.8* | 0.0% | -84.5% | i | -0.2%

Source: PubChem BioAssay
